Test results published in PubChem BioAssay AID1159580 (chemical genetic matrix, 2015).
Where “and” joins values, the source holds several entries; their conditions need not be identical. Equal values may be shown once. Out of some 5,500 compounds screened, about 2,000 (36%) were called active. About 18% were inconclusive and are not listed. Cut-off read from the data, not from the text of the source: active = normalized growth mostly below about 0.91 (no sharp cut-off); inconclusive = no clear call, values can overlap the other calls; inactive = mostly above about 0.92. Some of the results follow.

Assay: chemical genetic growth profiling, strain panel (AID 1159580);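 note: tested at 20 µM; growth read once vehicle control cultures reached saturation at 30 °C; 1 = growth at the plate median or of vehicle wells; lower values mean less growth of the strain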
Settings: S. cerevisiae deletion strains, growth OD

Measured: normalized growth

Cn1cnc([N+](=O)[O-])c1Sc1ncnc2nc[nH]c12
inactive: locus YAL021C, strain ccr4, stronger effect = lower value 1.03 | locus YAL026C, strain drs2, stronger effect = lower value 1.04 | locus YAL030W, strain snc1, stronger effect = lower value 1.02 | locus YAL040C, strain CLN3, stronger effect = lower value 1.01 | locus YBL061C, strain skt5, stronger effect = lower value 1.03 | locus YBR009C, strain hhf1, stronger effect = lower value 1.01 | locus YBR021W, strain FUR4, stronger effect = lower value 1.02 | locus YBR023C, strain chs3, stronger effect = lower value 1.02 | locus YBR171W, strain sec66, stronger effect = lower value 1.02 | locus YBR229C, strain ROT2, stronger effect = lower value 1.01 | locus YBR231C, strain swc5, stronger effect = lower value 1.01 | locus YBR279W, strain paf1, stronger effect = lower value 1.01 | locus YCL011C, strain gbp2, stronger effect = lower value 1.01 | locus YCL016C, strain dcc1, stronger effect = lower value 1.04 | locus YCL029C, strain bik1, stronger effect = lower value 0.997 | locus YCL069W, strain vba3, stronger effect = lower value 1.02 | locus YCR088W, strain abp1, stronger effect = lower value 1.02 | locus YDL005C, strain med2, stronger effect = lower value 1.01 | locus YDL035C, strain GPR1, stronger effect = lower value 1.03 | locus YDL040C, strain nat1, stronger effect = lower value 1.02 | locus YDL074C, strain BRE1, stronger effect = lower value 1.01 | locus YDL101C, strain DUN1, stronger effect = lower value 1.01 | locus YDL134C, strain PPH21, stronger effect = lower value 1.02 | locus YDL185W, strain tfp1, stronger effect = lower value 1 | locus YDL192W, strain arf1, stronger effect = lower value 0.994 | locus YDR001C, strain nth1, stronger effect = lower value 1.02 | locus YDR069C, strain doa4, stronger effect = lower value 1.02 | locus YDR101C, strain arx1, stronger effect = lower value 0.999 | locus YDR137W, strain rgp1, stronger effect = lower value 1.02 | locus YDR150W, strain NUM1, stronger effect = lower value 0.999 | locus YDR159W, strain sac3, stronger effect = lower value 1 | locus YDR162C, strain NBP2, stronger effect = lower value 1.03 | locus YDR195W, strain ref2 0.996 | locus YDR297W, strain sur2, stronger effect = lower value 1.03 | locus YDR318W, strain mcm21, stronger effect = lower value 0.996 | locus YDR334W, strain swr1, stronger effect = lower value 1.03 | locus YDR335W, strain msn5, stronger effect = lower value 1.01 | locus YDR363W, strain ESC2, stronger effect = lower value 1.01 | locus YDR388W, stronger effect = lower value 0.985 | locus YDR392W, strain spt3, stronger effect = lower value 1.04 | locus YDR502C, strain sam2, stronger effect = lower value 0.985 | locus YEL003W, strain gim4, stronger effect = lower value 1.03 | locus YEL037C, strain rad23, stronger effect = lower value 1.01 | locus YEL061C, strain CIN8 (second series), stronger effect = lower value 1.03 | locus YEL061C, strain CIN8, stronger effect = lower value 1.01 | locus YER002W, strain NOP16, stronger effect = lower value 0.995 | locus YER015W, strain faa2, stronger effect = lower value 1.02 | locus YER016W, strain bim1, stronger effect = lower value 1.01 | locus YER110C, stronger effect = lower value 0.989 | locus YER111C, strain swi4, stronger effect = lower value 1.03 | locus YER155C, strain BEM2 (second series), stronger effect = lower value 0.996 | locus YER155C, strain BEM2, stronger effect = lower value 1.01 | locus YER167W, strain BCK2, stronger effect = lower value 1.02 | locus YFR010W, strain ubp6, stronger effect = lower value 1 | locus YGL078C, strain dbp3, stronger effect = lower value 0.988 | locus YGL086W, strain mad1, stronger effect = lower value 0.991 | locus YGL167C, strain pmr1, stronger effect = lower value 1.02 | locus YGL173C, strain kem1, stronger effect = lower value 1.02 | locus YGL227W, strain vid30, stronger effect = lower value 1 | locus YGL240W, strain doc1, stronger effect = lower value 1.04 | locus YGL248W, strain PDE1, stronger effect = lower value 1.01 | locus YGL253W, strain hxk2, stronger effect = lower value 1.03 | locus YGR078C, strain PAC10, stronger effect = lower value 1.01 | locus YGR135W, strain pre9, stronger effect = lower value 0.991 | locus YGR229C, strain SMI1, stronger effect = lower value 1.03 | locus YGR252W, strain gcn5, stronger effect = lower value 0.974 | locus YHR013C, strain ard1, stronger effect = lower value 1.02 | locus YHR027C, strain rpn1, stronger effect = lower value 1.03 | locus YHR030C, strain SLT2, stronger effect = lower value 1.02 and 1.08 | locus YHR079C, strain IRE1 (second series), stronger effect = lower value 0.995 | locus YHR079C, strain IRE1, stronger effect = lower value 1.05 | locus YHR094C, strain hxt1, stronger effect = lower value 0.994 | locus YHR129C, strain ARP1, stronger effect = lower value 1.01 | locus YHR142W, strain chs7, stronger effect = lower value 1.06 | locus YHR200W, strain rpn10, stronger effect = lower value 0.994 | locus YIL066C, strain RNR3, stronger effect = lower value 1.03 | locus YIL073C, strain SPO22, stronger effect = lower value 1.02 | locus YIL125W, strain kgd1, stronger effect = lower value 0.991 | locus YIR030C, strain dcg1, stronger effect = lower value 0.992 | locus YJL092W, strain hpr5, stronger effect = lower value 1.02 | locus YJL095W, strain BCK1 (second series), stronger effect = lower value 1 | locus YJL095W, strain BCK1, stronger effect = lower value 0.988 and 1.05 | locus YJL115W, strain asf1, stronger effect = lower value 1.05 | locus YJL129C, strain trk1, stronger effect = lower value 1.03 | locus YJL134W, strain LCB3, stronger effect = lower value 1.01 | locus YJL154C, strain vps35, stronger effect = lower value 1.02 | locus YJL164C, strain tpk1, stronger effect = lower value 1.04 | locus YJL166W, strain qcr8, stronger effect = lower value 1.02 | locus YJL168C, strain set2, stronger effect = lower value 0.993 | locus YJL187C, strain SWE1 (second series), stronger effect = lower value 0.997 | locus YJR043C, strain POL32, stronger effect = lower value 1.04 | locus YJR066W, strain TOR1, stronger effect = lower value 0.998 | locus YJR075W, strain HOC1, stronger effect = lower value 1.01 and 0.99
